Measured values: PubChem BioAssay (NCATS)
Inconclusive results are not listed. The source made the active and inactive calls. Calls follow the shape of the dose curve; as a rule, active = well fitted inhibition curve with a large enough effect in the repeat runs; inconclusive = weak or mixed curves; inactive = no such curve, though single readings can be large or run the other way.

biological target: Cytochrome P450 2C9 (Homo sapiens) (UniProt P11712); assay: Cytochrome P450 family 2 subfamily C member 9 (CYP2C9) small molecule antagonists: luciferase biochemical (cell-free) qHTS assay (AID 1645842); settings: P450-Glo CYP2C9 enzyme assay, luciferin luminescence; series mostly up to 57.4 µM; also: nearly all actives have a fitted effect of over 55% in size
Sequence (P11712 whole entry, looked up): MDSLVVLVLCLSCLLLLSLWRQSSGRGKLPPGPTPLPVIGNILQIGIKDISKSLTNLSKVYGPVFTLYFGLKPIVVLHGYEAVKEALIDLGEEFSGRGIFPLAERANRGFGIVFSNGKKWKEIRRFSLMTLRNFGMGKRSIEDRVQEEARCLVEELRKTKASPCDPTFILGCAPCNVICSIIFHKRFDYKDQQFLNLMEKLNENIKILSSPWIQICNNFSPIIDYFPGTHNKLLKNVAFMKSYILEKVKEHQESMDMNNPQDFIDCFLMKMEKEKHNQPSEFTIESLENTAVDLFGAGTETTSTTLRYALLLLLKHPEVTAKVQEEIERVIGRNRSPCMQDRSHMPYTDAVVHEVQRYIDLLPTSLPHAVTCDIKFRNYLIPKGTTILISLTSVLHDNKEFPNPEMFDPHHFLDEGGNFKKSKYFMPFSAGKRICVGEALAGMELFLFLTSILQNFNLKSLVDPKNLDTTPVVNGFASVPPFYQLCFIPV
How it was run: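 P450-Glo CYP2C9 system: proluciferin substrate with enzyme in mix containing 0.4% BSA, 10 min at room temperature, then NADPH regeneration solution added and incubated 1 h at 37C. Detection reagent stopped reaction; luminescence read after 20 min as RLU.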
Potency is read from the fitted curve at half-maximal effect.

Row | SMILES | Potency
1 | CCc1ccc(-n2c(SCc3ccccc3Cl)nc3[nH]ncc3c2=O)cc1 | 23.9 µM (active)
2 | COc1ccc(Cn2ccnc2SCC(=O)Nc2nc3ccccc3s2)cc1 | 2.39 µM (active)
3 | CCc1ccc(S(=O)(=O)NCc2ccc3c(c2)CCN3C(=O)c2ccc(C)cc2)cc1 | 0.674 µM (active)
4 | CCOc1ccc(C(NC(=O)c2cc(OC)c(OC)c(OC)c2)c2cc(Cl)c3cccnc3c2O)cc1 (centres undefined) | 30.1 µM (active)
5 | COc1ccc(-c2n[nH]c3c2cnc2cc(OC)c(OC)cc23)cc1 | inactive
6 | Cc1cc(Cl)ccc1NC(=O)CCCn1nc(C)c2c(C)n(-c3ccccc3)nc2c1=O | 13.5 µM (active)
7 | COc1ccc2c(c1)CCc1sc(NC(=O)c3cccc(Br)c3)nc1-2 | 5.35 µM (active)
8 | CCOc1ccccc1CNC(=O)C1CCN(S(=O)(=O)c2c(C)noc2/C=C/c2ccccc2F)CC1 | 0.151 µM (active)
9 | NC(=O)c1ccc(Cc2c(-c3cccc(-c4ccccc4)c3)[nH]n(-c3nc(C(=O)O)cs3)c2=O)cc1 | 26.8 µM (active)
10 | COC(=O)c1cnc(N2CCN(c3ccc(OC)cc3)CC2)c2ccccc12 | 2.13 µM (active)
11 | CC1=C(C(=O)NCc2cncn2C)C(c2ccccc2Cl)N=C(Nc2nc3ccccc3o2)N1 (centres undefined) | 7.56 µM (active)
12 | CC(C)OCc1cc(CN2CCN(c3cccc(C(F)(F)F)c3)CC2)c(O)c2ncccc12 | 12 µM (active)
13 | COC(=O)c1c(SCC(=O)Nc2cc(C)cc(C)c2)[nH]c2ccccc2c1=O | 21.3 µM (active)
14 | Cc1ccc(Nc2nc3nonc3nc2Nc2cccc(C(F)(F)F)c2)cc1Cl | 5.35 µM (active)
15 | COc1cc(C(c2c(C)[nH][nH]c2=O)c2c(C)[nH][nH]c2=O)ccc1OC(=O)c1ccccc1OC | 8.49 µM (active)
16 | Cc1ccc(C2=CC(c3ccccc3C)n3c(nc4ccccc43)N2)cc1 (centres undefined) | 3.38 µM (active)
17 | Cc1ccc(-n2c(SCc3ccccc3F)nc3[nH]ncc3c2=O)cc1C | 13.5 µM (active)
18 | COc1ccc(-n2ccn(CC(=O)Nc3ccc(C)c(C)c3)c(=O)c2=O)cc1OC | inactive
19 | CCN1CCN(CCCNC(=O)c2cc3c(s2)-c2c(C)cccc2OC3)CC1 | inactive
20 | CCC(=O)N1CCc2cc(S(=O)(=O)NC(Cc3ccccc3)C(=O)NCc3cccc(OC)c3)ccc21 (centres undefined) | 12 µM (active)

Row | SMILES | Potency
21 | CCOc1ccc(NC(=O)Cn2cc(C(=O)c3cccs3)c3ccccc32)cc1 | 1.69 µM (active)
22 | CCOC(=O)c1ccc(NC(=O)CCn2c(=O)c3cccn3c3cccnc32)cc1 | 10.7 µM (active)
23 | CCc1ccc(-c2nc(CSCC(=O)NCc3ccc(C)cc3)c(C)o2)cc1 | 2.68 µM (active)
24 | COc1cccc(C(=O)NC(c2ccc(Cl)cc2)c2cc(Cl)c3cccnc3c2O)c1 (centres undefined) | 23.9 µM (active)
25 | Cc1ccc2nc3c(cc(C#N)c(=O)n3-c3nnc(SCc4ccccc4)s3)c(=O)n2c1 | 3.79 µM (active)
26 | Cc1cc(-n2c(SCc3ccccc3F)nc3[nH]ncc3c2=O)ccc1Cl | 23.9 µM (active)
27 | CCc1ccc(C2=CC(c3cccc(C)c3)n3c(nc4ccccc43)N2)cc1 (centres undefined) | 6.01 µM (active)
28 | CC1(C#N)CCN(c2c(C(=O)N3CCN(S(C)(=O)=O)CC3)cnc3ccc(F)cc23)CC1 | inactive
29 | CC1(C#N)CCN(c2c(C(=O)N3CCN(C(=O)N4CCCC4)CC3)cnc3c(F)cc(F)cc23)CC1 | 12 µM (active)
30 | CC(CCC(=O)O)C1CC[C@H]2C3[C@H](O)C[C@@H]4C[C@H](O)CCC4(C)[C@H]3C[C@H](O)C12C (some centres undefined) | inactive
31 | O=C(CSc1nccn1Cc1ccc(F)cc1)Nc1nc2ccccc2s1 | 7.56 µM (active)
32 | COc1ccc(CNC(=O)Nc2ccc3c(c2)N(C)C(=O)c2ccccc2S3)cc1OC | inactive
33 | COC(=O)C1=C(c2ccccc2)c2ccccc2S(=O)(=O)N1CC(=O)Nc1ccccc1Cl | 4.77 µM (active)
34 | N#C/C(=C/c1ccccc1Cl)c1nc2ccccc2c(=O)[nH]1 | 3.38 µM (active)
35 | COc1ccc(NC(=O)Cn2ccn(-c3ccc(C)c(C)c3)c(=O)c2=O)cc1Cl | inactive
36 | Cc1ccc(S(=O)(=O)NC2CCC(C(C)(C)C)CC2)cc1 (centres undefined) | 2.68 µM (active)
37 | COC(=O)c1c(-c2ccc(Cl)cc2)noc1N1CCN(c2ccccc2OC)CC1 | inactive
38 | Cc1ccc(C)c(Nc2nc3nonc3nc2Nc2cccc(C)c2C)c1 | inactive
39 | Cc1cccc(NC(=O)Cn2cc(C(=O)c3ccco3)c3ccccc32)c1C | 3.01 µM (active)
